Test [1] addresses Mitogen-activated protein kinase kinase kinase kinase 4 (Homo sapiens) (UniProt O95819). Particulars: at 1 µM.
Test [2] concerns the target Dual specificity mitogen-activated protein kinase kinase 1 (Homo sapiens) (UniProt Q02750). To be noted: at 0.1 µM.
For test [3] the target is unchanged. To be noted: at 1 µM.
The target in test [4] is Misshapen-like kinase 1 (Homo sapiens) (UniProt Q8N4C8). To be noted: at 0.1 µM.
Test [5] has the same target. To be noted: at 1 µM.
Test [6] addresses T1, Serine/threonine-protein kinase 4 (Homo sapiens) (UniProt Q13043).
T1 sequence (whole entry): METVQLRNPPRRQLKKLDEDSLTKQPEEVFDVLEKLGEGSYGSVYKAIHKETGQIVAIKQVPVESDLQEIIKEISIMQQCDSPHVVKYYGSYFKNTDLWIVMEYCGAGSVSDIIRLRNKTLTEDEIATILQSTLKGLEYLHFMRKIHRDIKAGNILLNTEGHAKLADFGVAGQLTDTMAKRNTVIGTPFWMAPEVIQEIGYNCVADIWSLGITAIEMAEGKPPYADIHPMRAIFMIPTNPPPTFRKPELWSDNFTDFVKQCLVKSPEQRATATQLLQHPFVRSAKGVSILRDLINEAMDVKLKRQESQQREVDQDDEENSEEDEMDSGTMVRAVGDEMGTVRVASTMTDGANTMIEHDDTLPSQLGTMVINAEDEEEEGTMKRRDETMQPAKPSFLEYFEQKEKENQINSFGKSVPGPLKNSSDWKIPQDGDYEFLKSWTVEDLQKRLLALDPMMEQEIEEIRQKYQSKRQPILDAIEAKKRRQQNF
Particulars: at 0.1 µM.

Test [7] addresses T1, Serine/threonine-protein kinase 4 (Homo sapiens). Particulars: at 1 µM.
Test [8] has as its target T2, Serine/threonine-protein kinase 3 (Homo sapiens) (UniProt Q13188).
T2 sequence (whole entry): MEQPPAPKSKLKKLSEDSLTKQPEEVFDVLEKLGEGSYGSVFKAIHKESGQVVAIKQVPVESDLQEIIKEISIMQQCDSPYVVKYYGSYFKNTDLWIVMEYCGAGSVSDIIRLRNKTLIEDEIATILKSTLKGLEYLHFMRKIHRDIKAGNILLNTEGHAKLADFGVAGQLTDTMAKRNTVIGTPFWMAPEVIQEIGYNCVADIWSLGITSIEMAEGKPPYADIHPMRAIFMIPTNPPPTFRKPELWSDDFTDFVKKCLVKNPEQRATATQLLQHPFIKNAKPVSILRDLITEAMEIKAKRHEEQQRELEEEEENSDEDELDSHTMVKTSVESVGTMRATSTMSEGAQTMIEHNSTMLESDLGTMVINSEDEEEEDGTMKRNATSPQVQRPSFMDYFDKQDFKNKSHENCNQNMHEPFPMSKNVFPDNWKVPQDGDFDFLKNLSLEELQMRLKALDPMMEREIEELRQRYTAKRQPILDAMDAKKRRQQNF
Particulars: at 0.1 µM.

The target in test [9] is T2, Serine/threonine-protein kinase 3 (Homo sapiens). Particulars: at 1 µM.
The target of test [10] is Serine/threonine-protein kinase 26 (Homo sapiens) (UniProt Q9P289). Particulars: at 0.1 µM.
Test [11] shares this target. Particulars: at 1 µM.
Test [12] addresses Serine/threonine-protein kinase PAK 1 (Homo sapiens) (UniProt Q13153). Particulars: at 0.1 µM.
The target is the same in test [13]. To be noted: at 1 µM.
Test [14] deals with Serine/threonine-protein kinase PAK 2 (Homo sapiens) (UniProt Q13177). Particulars: at 0.1 µM.
Test [15] shares this target. To be noted: at 1 µM.
Test [16] deals with Serine/threonine-protein kinase PAK 3 (Homo sapiens) (UniProt O75914). To be noted: at 0.1 µM.
The target is the same in test [17]. Particulars: at 1 µM.
In test [18] the target is Serine/threonine-protein kinase PAK 5 (Homo sapiens) (UniProt Q9P286). Particulars: at 0.1 µM.
For test [19] the target is unchanged. Particulars: at 1 µM.
For test [20], the target named is Serine/threonine-protein kinase PAK 6 (Homo sapiens) (UniProt Q9NQU5). To be noted: at 0.1 µM.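 Further: mean PAK6 inhibition reported from the GSK PKIS screen.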
Sequence of Serine/threonine-protein kinase PAK 6 (Homo sapiens) (Q9NQU5 whole entry, looked up): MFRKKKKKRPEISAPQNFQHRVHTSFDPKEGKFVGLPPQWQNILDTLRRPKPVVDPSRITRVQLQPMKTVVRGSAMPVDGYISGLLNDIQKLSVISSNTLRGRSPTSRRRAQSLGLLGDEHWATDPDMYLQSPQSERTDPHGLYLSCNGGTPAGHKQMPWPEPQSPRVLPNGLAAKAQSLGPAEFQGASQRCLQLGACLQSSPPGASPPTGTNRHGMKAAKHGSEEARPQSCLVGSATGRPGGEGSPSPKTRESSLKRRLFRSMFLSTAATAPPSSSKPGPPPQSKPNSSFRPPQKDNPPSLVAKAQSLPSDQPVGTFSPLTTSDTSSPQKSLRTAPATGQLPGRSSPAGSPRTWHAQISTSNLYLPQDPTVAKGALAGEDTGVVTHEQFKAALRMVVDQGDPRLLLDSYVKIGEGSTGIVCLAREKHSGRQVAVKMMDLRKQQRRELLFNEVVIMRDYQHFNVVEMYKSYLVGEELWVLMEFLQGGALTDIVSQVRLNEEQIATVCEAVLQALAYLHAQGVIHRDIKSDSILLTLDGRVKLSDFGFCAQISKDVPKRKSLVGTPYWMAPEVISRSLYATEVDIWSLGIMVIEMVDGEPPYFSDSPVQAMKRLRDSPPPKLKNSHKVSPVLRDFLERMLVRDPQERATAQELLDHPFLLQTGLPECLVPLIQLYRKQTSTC

Sequence of Serine/threonine-protein kinase PAK 1 (Homo sapiens) (Q13153 whole entry): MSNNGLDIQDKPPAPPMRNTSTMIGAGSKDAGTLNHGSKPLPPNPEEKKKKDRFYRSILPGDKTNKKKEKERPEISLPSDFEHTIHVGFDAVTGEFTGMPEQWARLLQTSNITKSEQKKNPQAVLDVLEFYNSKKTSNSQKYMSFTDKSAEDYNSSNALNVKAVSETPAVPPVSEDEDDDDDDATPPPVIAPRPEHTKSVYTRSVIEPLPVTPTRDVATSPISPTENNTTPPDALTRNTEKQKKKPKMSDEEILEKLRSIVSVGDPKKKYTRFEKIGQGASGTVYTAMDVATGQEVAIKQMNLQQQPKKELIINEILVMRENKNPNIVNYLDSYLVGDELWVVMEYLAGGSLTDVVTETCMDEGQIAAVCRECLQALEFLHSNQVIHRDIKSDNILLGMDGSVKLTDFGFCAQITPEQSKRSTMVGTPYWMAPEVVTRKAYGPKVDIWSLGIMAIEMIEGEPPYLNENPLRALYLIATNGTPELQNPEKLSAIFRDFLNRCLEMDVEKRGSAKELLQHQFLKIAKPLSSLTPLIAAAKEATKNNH
Sequence of Misshapen-like kinase 1 (Homo sapiens) (Q8N4C8 whole entry, looked up): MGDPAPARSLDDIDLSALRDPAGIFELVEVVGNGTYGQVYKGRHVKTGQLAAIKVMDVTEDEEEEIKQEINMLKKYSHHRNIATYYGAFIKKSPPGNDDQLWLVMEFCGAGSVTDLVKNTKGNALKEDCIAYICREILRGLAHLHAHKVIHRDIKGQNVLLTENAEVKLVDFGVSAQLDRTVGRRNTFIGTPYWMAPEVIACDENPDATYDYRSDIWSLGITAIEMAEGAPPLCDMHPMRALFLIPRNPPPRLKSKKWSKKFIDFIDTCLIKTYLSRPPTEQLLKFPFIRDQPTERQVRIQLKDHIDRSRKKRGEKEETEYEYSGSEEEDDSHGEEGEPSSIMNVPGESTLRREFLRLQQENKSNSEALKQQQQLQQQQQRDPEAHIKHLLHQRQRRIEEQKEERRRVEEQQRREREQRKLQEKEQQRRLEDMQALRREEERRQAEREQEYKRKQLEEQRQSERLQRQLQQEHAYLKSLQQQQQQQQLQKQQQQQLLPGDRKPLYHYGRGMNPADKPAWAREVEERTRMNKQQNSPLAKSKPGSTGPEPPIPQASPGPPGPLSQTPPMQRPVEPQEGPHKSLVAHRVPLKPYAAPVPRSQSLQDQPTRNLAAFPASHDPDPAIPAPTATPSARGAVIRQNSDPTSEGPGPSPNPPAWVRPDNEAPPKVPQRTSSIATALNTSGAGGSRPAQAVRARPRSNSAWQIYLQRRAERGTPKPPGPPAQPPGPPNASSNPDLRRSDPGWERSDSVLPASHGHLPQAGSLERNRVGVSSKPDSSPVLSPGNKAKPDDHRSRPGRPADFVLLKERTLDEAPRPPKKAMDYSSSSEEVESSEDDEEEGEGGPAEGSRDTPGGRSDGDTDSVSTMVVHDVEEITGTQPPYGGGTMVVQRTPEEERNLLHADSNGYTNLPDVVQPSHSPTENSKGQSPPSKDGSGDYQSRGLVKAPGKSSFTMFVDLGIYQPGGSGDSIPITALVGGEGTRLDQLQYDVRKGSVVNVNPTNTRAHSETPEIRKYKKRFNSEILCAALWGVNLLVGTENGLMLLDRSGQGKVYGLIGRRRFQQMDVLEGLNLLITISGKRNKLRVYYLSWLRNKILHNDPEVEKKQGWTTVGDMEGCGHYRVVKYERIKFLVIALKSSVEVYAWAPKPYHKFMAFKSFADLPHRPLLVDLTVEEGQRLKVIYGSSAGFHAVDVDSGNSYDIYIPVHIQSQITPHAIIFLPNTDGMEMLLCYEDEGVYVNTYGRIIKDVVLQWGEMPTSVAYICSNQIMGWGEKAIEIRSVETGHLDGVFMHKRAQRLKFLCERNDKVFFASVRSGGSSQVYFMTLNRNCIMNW
Sequence of Serine/threonine-protein kinase PAK 2 (Homo sapiens) (Q13177 whole entry): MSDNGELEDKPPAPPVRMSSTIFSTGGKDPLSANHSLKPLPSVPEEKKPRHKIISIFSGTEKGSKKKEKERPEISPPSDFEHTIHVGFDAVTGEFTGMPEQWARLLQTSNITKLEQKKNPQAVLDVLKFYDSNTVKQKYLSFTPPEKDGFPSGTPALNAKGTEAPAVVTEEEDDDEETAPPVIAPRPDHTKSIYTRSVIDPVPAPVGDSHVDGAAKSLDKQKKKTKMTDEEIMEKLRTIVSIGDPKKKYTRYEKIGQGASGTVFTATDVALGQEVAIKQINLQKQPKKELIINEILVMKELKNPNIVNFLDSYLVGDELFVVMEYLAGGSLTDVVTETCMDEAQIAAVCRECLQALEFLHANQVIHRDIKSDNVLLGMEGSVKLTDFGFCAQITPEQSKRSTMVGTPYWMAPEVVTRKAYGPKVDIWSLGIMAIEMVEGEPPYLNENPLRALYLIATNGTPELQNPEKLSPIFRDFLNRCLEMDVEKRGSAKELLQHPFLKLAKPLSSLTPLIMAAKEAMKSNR
Sequence of Dual specificity mitogen-activated protein kinase kinase 1 (Homo sapiens) (Q02750 whole entry): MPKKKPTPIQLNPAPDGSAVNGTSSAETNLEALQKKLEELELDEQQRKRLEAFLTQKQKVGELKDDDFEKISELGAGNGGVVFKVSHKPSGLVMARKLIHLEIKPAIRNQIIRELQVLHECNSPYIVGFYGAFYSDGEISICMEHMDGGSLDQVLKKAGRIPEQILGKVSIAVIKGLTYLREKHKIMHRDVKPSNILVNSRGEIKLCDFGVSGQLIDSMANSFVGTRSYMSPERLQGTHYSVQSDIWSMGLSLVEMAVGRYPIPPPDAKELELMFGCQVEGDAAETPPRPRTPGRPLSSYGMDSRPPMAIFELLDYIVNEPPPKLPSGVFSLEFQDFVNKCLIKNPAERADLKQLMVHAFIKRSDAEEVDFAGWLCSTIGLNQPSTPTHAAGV
Sequence of Serine/threonine-protein kinase PAK 3 (Homo sapiens) (O75914 whole entry, looked up): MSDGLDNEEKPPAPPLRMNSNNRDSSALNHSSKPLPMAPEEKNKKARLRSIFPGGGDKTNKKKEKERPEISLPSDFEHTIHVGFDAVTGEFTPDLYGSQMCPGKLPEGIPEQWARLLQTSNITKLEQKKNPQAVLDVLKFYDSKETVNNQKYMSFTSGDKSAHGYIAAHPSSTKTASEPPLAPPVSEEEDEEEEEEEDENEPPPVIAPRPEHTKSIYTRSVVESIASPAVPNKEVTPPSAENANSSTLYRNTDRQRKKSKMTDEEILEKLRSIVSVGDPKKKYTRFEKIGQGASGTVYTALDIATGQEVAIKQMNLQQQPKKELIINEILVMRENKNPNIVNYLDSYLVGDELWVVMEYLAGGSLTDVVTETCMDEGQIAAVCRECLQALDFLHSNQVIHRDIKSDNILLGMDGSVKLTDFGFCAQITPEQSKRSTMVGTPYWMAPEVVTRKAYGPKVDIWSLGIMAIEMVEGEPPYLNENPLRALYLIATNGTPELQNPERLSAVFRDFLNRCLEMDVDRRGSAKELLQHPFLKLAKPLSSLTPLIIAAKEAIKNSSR
Sequence of Serine/threonine-protein kinase PAK 5 (Homo sapiens) (Q9P286 whole entry, looked up): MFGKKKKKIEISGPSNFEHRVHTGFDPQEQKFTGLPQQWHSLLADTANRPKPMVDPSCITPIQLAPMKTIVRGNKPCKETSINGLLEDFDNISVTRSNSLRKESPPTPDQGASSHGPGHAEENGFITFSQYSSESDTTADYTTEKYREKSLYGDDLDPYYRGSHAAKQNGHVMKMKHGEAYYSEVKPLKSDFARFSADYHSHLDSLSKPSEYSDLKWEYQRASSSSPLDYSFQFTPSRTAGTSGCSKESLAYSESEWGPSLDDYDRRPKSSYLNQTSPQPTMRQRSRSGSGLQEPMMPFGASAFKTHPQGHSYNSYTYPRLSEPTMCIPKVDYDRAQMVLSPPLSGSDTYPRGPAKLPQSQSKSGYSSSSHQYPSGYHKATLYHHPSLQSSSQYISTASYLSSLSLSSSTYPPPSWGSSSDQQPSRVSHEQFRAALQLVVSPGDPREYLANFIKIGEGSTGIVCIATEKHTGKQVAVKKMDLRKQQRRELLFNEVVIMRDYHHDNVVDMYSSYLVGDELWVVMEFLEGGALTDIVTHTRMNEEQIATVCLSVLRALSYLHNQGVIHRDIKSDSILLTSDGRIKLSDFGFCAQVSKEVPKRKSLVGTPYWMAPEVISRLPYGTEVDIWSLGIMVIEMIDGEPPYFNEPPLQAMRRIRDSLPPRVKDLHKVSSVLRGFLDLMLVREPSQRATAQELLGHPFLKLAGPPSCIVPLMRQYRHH

Broadly, the inhibition is the drop in the measured response relative to a control, in per cent. For the molecule `Nc1nc(-c2cccc(Cl)c2)c(-c2ccc3ncccc3n2)s1`, the inhibition turned out to be 60.1% in test [1]; 5.85% in test [2]; 5.35% in test [3]; 10.7% in test [4]; 46.9% in [5]; 5.29% in test [6]. Further, the inhibition in test [7] was 7.53%; in [8], 5.84%; in [9], 7.74%; in test [10], -1.9%; in test [11], -1.1%; in test [12], 6.12%. Further, the inhibition was 6.28% in test [13]; 2.17% in [14]; 1.78% in test [15]; 3.01% in test [16]; 6.05% in [17]; 1.62% in test [18]. For the same molecule, the inhibition in test [19] is -3.64%; in test [20] it was 3.19%.
`COc1ccc2[nH]c3c4[nH]c5ccc(OC)cc5c4c4c(c3c2c1)C(=O)NC4=O`: the inhibition in test [1] was 88.4%; in [2], 4.86%; in [3], 7.06%; in test [4], 81.3%; in test [5], 84.8%; in test [6], 13%. In addition, the inhibition in [7] was 42%; in test [8], 14.2%; in test [9] it was 42.4%; in test [10], 4.27%; in test [11], 14%; in test [12], 5.41%. Also, the inhibition worked out at 7.72% in test [13]; 1.43% in test [14]; 3.51% in test [15]; 4% in [16]; 5.61% in test [17]; 5.43% in test [18]. For the same molecule, the inhibition in test [19] came out at 4.46%; in test [20], 4.49%.
Take `Cc1ccc2c(-c3ccnc(Nc4ccccc4)n3)c(-c3ccc(F)cc3)nn2n1`: the inhibition in test [1] was 62.1%; in [2] it was 4.55%; in test [3], 10.8%; in test [4], 9.04%; in test [5], 50.7%; in test [6], 6.19%. Moreover, the inhibition is 5.86% in test [7]; 8.21% in test [8]; 5.67% in test [9]; -1.05% in test [10]; 0% in test [11]; 3.46% in [12]. For the same molecule, the inhibition stood at 6.67% in test [13]; 2.41% in test [14]; 1.9% in [15]; 3.55% in test [16]; 4.22% in [17]; 8.15% in test [18]. Moreover, the figures for the inhibition in [19] and in test [20] were 2.93% and 1.48%, respectively.
Consider `N#Cc1c(NC(=O)CN2CCOCC2)sc2c1CCCC2`, for which the inhibition in test [1] was 8.62%; in test [2], 6.12%; in [3] it was 5.95%; in test [4] it was 6.83%; in [5], 6.87%; in [6], 5.59%. For the same molecule, the inhibition in [7] was 8.28%; in test [8] it was 4.7%; in [9], 8.26%; in test [10] it was -1.62%; in test [11] it was -0.59%; in test [12] it was 8.81%. In addition, the inhibition in test [13] was 4.43%; in [14] it was 1.25%; in test [15] it was 0.76%; in test [16], 3.48%; in test [17] it was 4.91%; in [18] it was 2.38%. Moreover, the inhibition was 3.24% in test [19] and 0.72% in test [20].
`Fc1ccc(-c2cc(-c3c[nH]nc3-c3ccccn3)ccn2)cc1`: the inhibition in [1] amounted to 59.6%; in [2], 5.25%; in test [3], 3.85%; in test [4], 10.7%; in [5], 44.4%; in [6], 4.5%. In addition, the inhibition in test [7] is 6.92%; in test [8] it was 6.43%; in test [9], 7.79%; in test [10], -0.73%; in [11], 1.02%; in test [12], 6.01%. Also, the inhibition came to 5.42% in [13]; 1.23% in test [14]; 1.38% in [15]; 4.08% in [16]; 5.11% in [17]; 6.2% in [18]. For the same molecule, the inhibition was 2.37% in test [19] and -1.74% in test [20].
In the case of `COc1cc(N2CCN(C(C)C)CC2)ccc1Nc1nc(Nc2ccc(F)cc2C(N)=O)c2cc[nH]c2n1`, the inhibition is 68.1% in test [1]; 2.21% in test [2]; 15.6% in test [3]; 14.2% in test [4]; 55% in [5]; 5.27% in [6]. The inhibition in test [7] is 25.2%; in test [8], 4.27%; in test [9] it was 10.3%; in test [10], 0.23%; in [11] it was 2.73%; in [12], 3.63%. The inhibition in [13] was 7.46%; in test [14] it was 0.48%; in test [15], 2.24%; in test [16] it was 2.9%; in [17], 6.18%; in test [18], 8.18%. The results for the inhibition in test [19] and in test [20] were 27.4% and -5.81%, respectively.
`CS(=O)(=O)CCNCc1ccc(-c2ccc3ncnc(Nc4ccc(OCc5ccccc5)c(C(F)(F)F)c4)c3c2)o1`: the inhibition in test [1] was 4.73%; in [2], 3.83%; in [3], 3.81%; in [4] it was 5.41%; in test [5], 5.83%; in test [6], 2.67%. In addition, the inhibition in test [7] was 3.71%; in test [8], 4.04%; in test [9] it was 4.03%; in test [10], -1.35%; in [11] it was -2.67%; in test [12], 4.26%. The inhibition turned out to be 8.46% in test [13]; 1.24% in test [14]; 1.28% in test [15]; 4.99% in test [16]; 4.14% in [17]; 1.91% in [18]. The values for the inhibition in test [19] and in test [20] were 3.73% and -5.25%, respectively.

Values taken from ChEMBL document CHEMBL1961873, “Compounds: GSK PKIS; Assays: Nanosyn kinase panel” (2012).
